Measurements from the supplement of paper PMC3334620.
The full ranking holds about 33,000 sequences; the median of “E-score (-0.5 to 0.5)” is about -0.021, and the highest 2% start at about 0.32. The sample holds the highest values, similar sequences and a random draw of the others, so the mix is not that of the screen.

molecular target: T1, Zap1 (UniProt P47043); experiment: PBM E-score (8-mer binding enrichment) (E-score (-0.5 to 0.5)); higher = stronger / more preferred TF binding; settings: protein concentration: 200 nM; construct: GST-full length
T1 sequence: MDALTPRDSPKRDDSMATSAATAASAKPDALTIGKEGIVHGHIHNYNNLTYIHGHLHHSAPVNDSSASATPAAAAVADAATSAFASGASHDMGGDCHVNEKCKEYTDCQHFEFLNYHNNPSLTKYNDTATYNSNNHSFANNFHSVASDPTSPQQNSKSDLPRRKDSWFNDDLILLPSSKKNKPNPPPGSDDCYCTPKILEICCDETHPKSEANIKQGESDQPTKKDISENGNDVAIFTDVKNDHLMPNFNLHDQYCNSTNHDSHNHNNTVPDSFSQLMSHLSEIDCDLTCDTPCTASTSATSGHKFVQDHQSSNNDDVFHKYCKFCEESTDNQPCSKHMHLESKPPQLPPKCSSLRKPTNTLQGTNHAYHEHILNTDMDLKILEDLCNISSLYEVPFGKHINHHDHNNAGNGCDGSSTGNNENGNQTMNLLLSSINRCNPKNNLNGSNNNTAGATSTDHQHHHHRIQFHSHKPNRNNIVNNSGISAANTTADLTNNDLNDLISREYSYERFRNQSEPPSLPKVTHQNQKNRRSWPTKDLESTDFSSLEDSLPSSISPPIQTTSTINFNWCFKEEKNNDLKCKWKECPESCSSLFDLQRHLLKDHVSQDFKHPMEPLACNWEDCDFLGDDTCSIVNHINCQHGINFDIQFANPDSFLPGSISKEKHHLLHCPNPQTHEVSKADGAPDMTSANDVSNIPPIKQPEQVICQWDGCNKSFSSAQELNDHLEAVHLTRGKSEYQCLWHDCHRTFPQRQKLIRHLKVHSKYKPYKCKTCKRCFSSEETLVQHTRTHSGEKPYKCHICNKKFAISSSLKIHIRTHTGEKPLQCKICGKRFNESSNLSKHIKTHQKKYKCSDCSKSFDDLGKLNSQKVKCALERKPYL
How it was run: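 Masliner-normalised scans of fluorescent anti-GST signal were the basis for scoring. That signal came from GST-tagged yeast transcription factors applied at about 100-200 nM to double-stranded universal all-10-mer Agilent arrays on fresh or once-stripped slides. Each ungapped eight-base word, pooled with its reverse complement, received an E-score from the Universal PBM Analysis Suite.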

| Sequence | PBM E-score |
| --- | --- |
| TAAGTTCA | 0.0427 |
| GTGCACGA | 0.0644 |
| AGGGTTTC | 0.232 |
| GCAGCTGC | -0.246 |
| ACCCGTCT | -0.0166 |
| ACTTTAGC | -0.16 |
| AACGGTTG | 0.123 |
| ATGAGCGG | -0.167 |
| CACCCTCA | 0.257 |
| GGTGGTTA | 0.433 |
| ATGTTATA | -0.0204 |
| CGGTTAGC | 0.151 |
| GTTACAAA | 0.343 |
| ACAGGGGG | -0.225 |
| GATACTGC | -0.126 |
| AAACCCAT | 0.253 |
| AACCTCAA | 0.263 |
| AACCACAT | 0.234 |
| CATAACTA | 0.18 |
| AAACCCGA | 0.264 |
| CTCCGAAC | -0.196 |
| CGGGTTAC | 0.439 |
| ACTAGCCG | -0.177 |
| CACCACTG | -0.0127 |

| Sequence | PBM E-score |
| --- | --- |
| ATCCTCCG | -0.238 |
| CTCCTAAA | -0.147 |
| GGGGCCTA | -0.136 |
| AGTAAAGG | 0.132 |
| CGGGTGTA | 0.0123 |
| CCGGGTTA | 0.388 |
| TCGCCACA | -0.04 |
| GATCAACC | -0.0383 |
| ACTAAAGA | 0.00061 |
| ATGGGTCA | 0.359 |
| ACCTACTA | 0.113 |
| CCAGGGTA | 0.323 |
| AAATGACC | 0.317 |
| CACTTTAC | 0.0657 |
| AAGAGGGA | -0.199 |
| AACCTGTA | 0.324 |
| GTCGCGAC | 0.357 |
| CGAGGTGA | 0.239 |
| GAGGTTAA | 0.429 |
| AACCTATG | 0.258 |
| AGCATTTG | -0.00877 |
| GTGAATTA | 0.206 |
| AGGTGACA | 0.0888 |
| ACCCCCTC | -0.0959 |

| Sequence | PBM E-score |
| --- | --- |
| CCACCCTA | 0.327 |
| CCTGGCCC | -0.0746 |
| CGTTAAAC | 0.21 |
| ACCCTCAC | 0.251 |
| AAGGGGTC | 0.264 |
| AGAGAAAC | -0.0339 |
| ATTATTTA | 0.234 |
| ACCGTAAC | 0.331 |
| GCCCACCA | -0.217 |
| ACATACCT | 0.118 |
| AGATGGAT | -0.254 |
| CCCCCAAA | -0.22 |
| GACTTGCA | -0.0829 |
| GATTAACC | 0.173 |
| CCCAAGGA | 0.00233 |
| GCCCAACC | -0.0373 |
| ACCTTTCA | 0.257 |
| GCCAGGGC | -0.128 |
| AAATCACT | 0.0213 |
| GACCCCAA | 0.172 |
| AAAAACCC | 0.196 |
| CGGGTCAG | 0.28 |
| ACGCAAAA | -0.024 |
| ATTAGAAA | 0.0663 |

| Sequence | PBM E-score |
| --- | --- |
| CGGTACCA | 0.303 |
| ACCGCAAT | 0.319 |
| AAAAGGTT | 0.444 |
| GACCTTAC | 0.13 |
| AGGGTAAA | 0.235 |
| GAGAACTC | -0.146 |
| AAAGGGGC | -0.00977 |
| CCATGACC | 0.416 |
| TAAGCGCA | -0.0722 |
| CACCCTAA | 0.369 |
| GGAGGTGA | 0.13 |
| AATCAGTA | -0.0224 |
| TAACCCTA | 0.462 |
| AGTTTGCA | -0.0409 |
| ACAACCCC | 0.321 |
| ACAACCCA | 0.286 |
| CCTCTGTC | 0.0337 |
| AATTAATT | 0.0914 |
| GACCCTGC | 0.283 |
| ACCCCTCT | 0.174 |
| CGTTAACC | 0.294 |
| ACACAAGG | 0.132 |
| AATGTCTA | 0.00891 |
| AACTGCCG | -0.0311 |

| Sequence | PBM E-score |
| --- | --- |
| CGTTGTGA | -0.151 |
| CAGGTTAC | 0.424 |
| AACCGGGG | -0.00821 |
| ACAACCTG | 0.23 |
| CGGGTAAC | 0.351 |
| AGCAGCCG | 0.0213 |
| CTACCCCC | -0.295 |
| ACCCTACT | 0.329 |
| AACTGTTG | -0.147 |
| AATTAATA | 0.332 |
| AAAAGGGT | 0.386 |
| CCGTCCCA | -0.0821 |
| AGTCTGAT | -0.0553 |
| AAAACCAT | 0.283 |
| AGGGTGAC | 0.415 |
| GCCGGTGA | 0.0983 |
| AAGGTTTA | 0.226 |
| AGGTCATA | 0.347 |
| TAAGACTA | -0.0191 |
| GACAAACC | 0.124 |
| CCCCTTGA | 0.119 |
| AGTGCCCC | -0.156 |
| AAGTTGCT | -0.0577 |
| CCACAACC | 0.411 |

| Sequence | PBM E-score |
| --- | --- |
| AGACCTCA | 0.0826 |
| GAATAAGC | -0.182 |
| CCGGCGCC | -0.114 |
| ACCTATAA | 0.188 |
| AAAGGGGT | 0.32 |
| GATTCCTA | 0.0308 |
| AATAACAC | 0.107 |
| CAGCCCAC | -0.113 |
| AGAGGTTG | 0.218 |
| CAACCCGC | 0.251 |
| GACTACCC | 0.301 |
| GCGCCTTA | -0.066 |
| ATGAGGTA | 0.324 |
| TACCTTAA | 0.296 |
| ACCTTTCC | 0.107 |
| ACCCCAAA | 0.337 |
| AGGGTCAC | 0.417 |
| ATCATCGC | -0.0946 |
| ATGGGTCC | 0.263 |
| CGCCCTAA | -0.126 |
| AACGGTTC | 0.107 |
| ATTCGACC | 0.0544 |
| CACCTGTA | -0.0421 |
| CTCCACGC | -0.241 |

| Sequence | PBM E-score |
| --- | --- |
| AAGGAGGA | -0.291 |
| ACCCCCAC | -0.286 |
| ACCATTTG | 0.221 |
| GAGTCAGA | -0.157 |
| ATTACCTC | 0.32 |
| CGGCTCGA | -0.172 |
| GAGGGTCA | 0.397 |
| CGGAGTTC | 0.0089 |
| CCTGCAAG | -0.043 |
| CATCTTAA | -0.0359 |
| GAGTTCGA | 0.0349 |
| AGCAACCG | -0.0288 |
| CTAGTAGC | -0.168 |
| CATGACGC | -0.108 |
| ATACAGAA | 0.0186 |
| AGAAGTAC | -0.115 |
| AGGCTGGA | -0.23 |
| GTCCTTTA | 0.132 |
| ACCTAGGC | -0.26 |
